# High-throughput results deposited in PubChem BioAssay by several laboratories.
# The list is not random: actives were taken first. Their share in the collection is about 2.5%.
# CHT block: human CHT choline transport inhibition; Q9GZV3; CHT-expressing cells, membrane potential dye, choline response; active compounds read low; 310,000 compounds, 0.86% hits; B-score at 10 µM; AID 488975;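 active = B-score over 3 SD under the library average, and starting fluorescence ratio not unusually high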;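 also: choline stimulus applied at its EC90 after an EC20 pre-addition; B-score computed on integrated fluorescence ratio after choline addition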
# Target sequence (Q9GZV3 whole entry, looked up): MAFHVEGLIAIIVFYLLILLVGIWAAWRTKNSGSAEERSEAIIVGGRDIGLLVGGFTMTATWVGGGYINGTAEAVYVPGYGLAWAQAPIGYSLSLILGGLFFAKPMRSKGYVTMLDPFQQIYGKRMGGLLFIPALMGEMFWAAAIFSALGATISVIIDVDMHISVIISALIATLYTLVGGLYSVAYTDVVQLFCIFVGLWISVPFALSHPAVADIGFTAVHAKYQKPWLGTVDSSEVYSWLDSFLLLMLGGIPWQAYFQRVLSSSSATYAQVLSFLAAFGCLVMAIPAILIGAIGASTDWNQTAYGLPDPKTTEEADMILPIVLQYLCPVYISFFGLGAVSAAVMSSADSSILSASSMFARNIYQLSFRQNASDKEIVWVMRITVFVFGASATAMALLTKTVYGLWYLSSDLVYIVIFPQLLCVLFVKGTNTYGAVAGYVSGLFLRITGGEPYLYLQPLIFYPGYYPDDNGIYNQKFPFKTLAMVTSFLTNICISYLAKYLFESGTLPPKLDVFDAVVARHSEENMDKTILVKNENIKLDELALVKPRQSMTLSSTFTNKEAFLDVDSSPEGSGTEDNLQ
# TMEM16A act: activators or potentiators of mouse TMEM16A chloride channel; Q8BHY3; HEK293 TMEM16A/YFP-H148Q/I152L, iodide quench fluorescence; active compounds read low; B-score at 10 µM; 340,000 compounds, 0.3% hits;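 active = fluorescence-ratio B-score plate-corrected deviation score at least 3 library SD below zero, with starting fluorescence score within 5 deviations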;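 also: channel opened by trigger with iodide after compound preincubation; score built on the fluorescence ratio of max minus min over baseline; more negative score means more quench and so TMEM16A activation or potentiation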
# CHT allo act: allosterically activates the human high affinity choline transporter | Q9GZV3 | CHT-expressing cells, membrane potential dye, choline EC20; active compounds read high; LV-AA mutant CHT in HEK293 cells | B-score at 10 µM | 310,000 compounds, 0.49% hits;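 active = initial fluorescence not abnormally high and integrated response B-score, plate-corrected, over 3 SD above library mean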
# PKA-R1A act: PKA-R1A complex activation; P00514+P68181; PKA-R1A dissociation, Cy5-IP20 fluorescence polarization; scaled: DMSO 0%, 113 µM cGMP 100%; activation, % at 11.4 µM; 340,000 compounds, 0.083% hits; AID 504707;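 active = percent activation above the mean of all tested compounds plus 3 SD, cut at about 19% in these data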;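 also: higher means more PKAc released from R1A so a rise in polarization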
# ANO1 block: inhibitors of mouse TMEM16A calcium-activated chloride channel. Q8BHY3. AID 588511. HEK293 TMEM16A/YFP iodide influx fluorescence, ionomycin. 310,000 compounds, 1.2% hits. normalized B-score (activity score, 25-100; higher = stronger inhibition) at 10 µM;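 active = ratio plate-corrected score three or more library SD toward inhibition, starting fluorescence score within five deviations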;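 also: score derived from kinetic fluorescence span divided by baseline fluorescence per well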
# PKA-R2B activ: activators of human PKA-R2B complex | P22694+P31323 | PKA-R2B holoenzyme dissociation, Cy5-IP20 fluorescence polarization; R2B truncated from residue 108, S112A mutant; 0% DMSO only, 100% 113 µM cGMP | 340,000 compounds, 0.079% hits | activation, % at 11.4 µM | AID 504700;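 active = activation above a cutoff set at the mean over all compounds plus 3 SD, cut at about 18% in these data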;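 also: higher means more holoenzyme dissociation and a rise in polarization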
# Active calls of the source: *; i = inactive; x = not tested or not shown.
SMILES,CHT block,TMEM16A act,CHT allo act,PKA-R1A act,ANO1 block,PKA-R2B activ
O=C(CSc1nnc(-c2cccs2)o1)c1cccs1,i,i,i,12,i,0
CCOC(=O)C1(CCCc2ccccc2)CCN(C(=O)CCc2cnn(C)c2)CC1,i,i,i,1,i,-3
Cc1ccc(S(=O)(=O)/N=C2/NC(=O)/C(=C/c3ccncc3)S2)cc1,-5.3*,x,i,x,i,x
COc1ccccc1N1CCN(C(=O)CSc2nc3ccccc3[nH]2)CC1,i,i,i,0,25*,2
COc1ccc(C2c3cc(OC)c(OC)cc3CCN2C(=O)c2ccccc2Br)cc1OC (centres undefined),i,i,i,-9,i,-6
O=[N+]([O-])c1ccc2c(c1)C(N1CCOCC1)/C(=C/COc1ccc3ccccc3c1Br)O2 (centres undefined),i,i,i,-9,i,-4
COc1cc(S(=O)(=O)N2CCC(O)(c3cccc(C(F)(F)F)c3)CC2)ccc1-n1cnnn1,i,i,i,-7,i,-4
S=C(NCCN1CCOCC1)N/N=C/c1c2ccccc2cc2ccccc12,i,i,i,-2,i,-13
COc1ccc(CN(C2CCCCC2C)S(=O)(=O)c2ccc(S(=O)(=O)N(C)C)cc2)cc1OC (centres undefined),i,-29*,i,-9,i,-11
CCc1nnc(NS(=O)(=O)c2ccc(NC(=O)OC)cc2)s1,i,i,i,-9,i,-11
NC(=O)C1(N2CCCCC2)CCN(C(=O)Nc2ccccc2C(F)(F)F)CC1,i,x,i,x,100*,x
O=C1N(Cc2cccc(Cl)c2)C[C@@H]2C[C@@H](c3c[nH]c4ccccc34)N3CCC[C@@]123,i,-4.6*,i,-10,i,3
Cc1ccc(S(=O)(=O)CCC(=O)c2ccc(O)cc2O)cc1,-5.2*,i,i,1,i,12
CC1(NC(=O)Nc2cccc(Br)c2)CCS(=O)(=O)C1 (centres undefined),x,i,x,1,x,-11
CC(=O)NC12CC3CC(C1)CC(C(=O)Nc1nc4ccc(F)cc4s1)(C3)C2,i,i,i,0,i,-17
CCCNc1c(NC(=O)c2ccc3c(c2)OCO3)c(=O)oc2ccccc12,i,i,i,-5,i,5
CC(=O)N1c2ccc(S(=O)(=O)NCCC(=O)NC3CCCCCC3)cc2CC1C (centres undefined),i,i,i,1,i,6
Cc1ccc(C(=O)Nc2ccc(Br)c(C(F)(F)F)c2)cc1,i,i,i,1,100*,-9
CCOc1ccc(S(=O)(=O)Nc2ccc(F)cc2)c(C)c1C,i,i,i,-10,25*,-6
Cc1cc(N2CCOCC2)nc(C(C)C)n1,i,i,i,-5,i,-9
COC(=O)C1CN(C(=O)C(C)Oc2cc(C)ccc2C(C)C)c2ccccc2O1 (centres undefined),i,i,i,-2,i,1
O=C([O-])c1cc(-c2ccccc2)cc(-c2ccccc2)[n+]1Cc1ccccc1,i,x,6.8*,x,i,x
CSc1nnc(N2C(=O)C(O)=C(C(=O)c3ccco3)C2c2ccc(F)cc2)s1 (centres undefined),i,-6.6*,i,-15,i,-9
COc1ccc(C2NC(=O)CCC2[N+](=O)[O-])c(OC)c1OC (centres undefined),i,i,i,10,i,5
CC12CCC(C(=O)NNc3ccccc3)(OC1=O)C2(C)C (centres undefined),i,i,i,-1,i,8
SMILES,CHT block,TMEM16A act,CHT allo act,PKA-R1A act,ANO1 block,PKA-R2B activ
COc1cc(/C=C2/C(=O)NN(c3ccc(Cl)cc3)C2=O)cc(Br)c1O,i,-6.2*,i,-17,i,2
CCOC(=O)NNC1CC(=O)N(c2ccc(OC)cc2)C1=O (centres undefined),i,i,i,0,100*,-9
Cc1cccn2c(=O)c(/C=C(\C#N)C(=O)NC3CCS(=O)(=O)C3)c(N3CCC(C)CC3)nc12 (centres undefined),i,i,i,-4,i,-12
CCCCCCCNC(=O)c1ccc(N2CCC3(CC2)OCCO3)c([N+](=O)[O-])c1,i,i,i,-3,100*,-9
CCCCn1cnc2c(c(-c3ccccc3)c(-c3ccccc3)n2Cc2ccco2)c1=N,i,i,i,x,100*,x
CCOC(=O)c1ccc(NC(=O)CN2C(=O)NC3(CCCCCCC3)C2=O)cc1,x,i,x,-9,x,3
Nc1nc(Nc2ccc(Cl)cc2)nc2ccccc12,-8.3*,i,i,-9,i,6
Cc1ccc(S(=O)(=O)Nc2cc(C(F)(F)F)ccc2N2CCOCC2)cc1,i,i,i,-16,i,-1
CCCc1cc(=O)oc2cc(C)cc(OCC(=O)NCCCN3CCOCC3)c12,i,i,i,12,i,2
CCOc1ccccc1N1CCN(CC(=O)NCCc2ccc(S(N)(=O)=O)cc2)CC1,i,-5.5*,i,1,i,-3
Cc1cc(Cl)ccc1NNC(=O)CCc1ccccc1,i,i,i,-7,i,-5
CC(C)[C@@H](C(=O)N1CCN(C(=O)OC(C)(C)C)CC1)n1cc(CCO)nn1,i,i,i,-12,i,2
CN(c1ccccc1)S(=O)(=O)c1ccc(C(=O)NNC(=O)c2ccccc2F)cc1,x,i,x,3,x,-4
Cc1onc(-c2ccccc2)c1C(=O)NCc1ccco1,i,-16*,i,-3,i,-3
O=C(Cn1ncc2c3ccccc3n(Cc3ccccc3F)c2c1=O)NCCCN1CCCC1=O,i,-5.2*,i,1,i,1
NC(=O)c1ccc(NC(=O)CSc2nncn2-c2ccccc2)cc1,i,i,i,-6,i,-11
CN(Cc1ccccc1)C(=O)c1[nH]cnc1C(=O)NCc1ccccc1,x,-8.1*,x,3,x,4
N#Cc1c(NC(=O)c2ccccc2Cl)n(Cc2ccccc2)c2nc3ccccc3nc12,i,i,i,-9,100*,-6
O=C(NCc1ccc2c(c1)CCO2)Nc1cccc(C(F)(F)F)c1,i,i,i,x,i,x
CCC(C(=O)OCC(=O)Nc1cc(Cl)cc(Cl)c1)c1ccccc1 (centres undefined),i,i,i,6,100*,-8
CC(=O)c1ccc(NC(=S)NC(C)c2ccc(Cl)cc2Cl)cc1 (centres undefined),i,i,i,-14,100*,-18
CSc1cccc(NC(=O)C2CCCN(S(=O)(=O)c3cnc[nH]3)C2)c1 (centres undefined),x,-12*,x,5,x,-1
Cc1ccc(S(=O)(=O)N(C)C(C)CCc2ccco2)cc1 (centres undefined),x,i,x,-16,x,4
CCSc1nnc(N2C(=O)C(O)=C(C(=O)c3ccco3)C2c2cccc(OC)c2)s1 (centres undefined),i,-6.9*,i,-14,i,6
